Measured values as given in PubChem BioAssay (NCI).
Compounds without any hit were thinned out: in the full panel of roughly 83,000, 20% have a hit.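 Assay: single dose, 48 h. Readout: percent growth (0 = no net growth; negative = cell death). Active: <10.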 Active and inactive are the calls of the source.

How the values were obtained:
Assay in all cases: NCI-60 one-dose screen, 48 h (100 = growth as untreated, 0 = no growth, -100 = all killed)
SR leukemia = details: 10 µM unless noted
RPMI-8226 leukemia = details: 10 µM unless noted
OVCAR-8 ovarian = details: 10 µM unless noted
OVCAR-5 ovarian = details: 10 µM unless noted
OVCAR-4 ovarian = details: 10 µM unless noted
SK-OV-3 ovarian = details: 10 µM unless noted
IGROV1 ovarian = details: 10 µM unless noted
OVCAR-3 ovarian = details: 10 µM unless noted
T-47D breast = details: 10 µM unless noted
BT-549 breast = details: 10 µM unless noted
MDA-MB-435 melanoma = details: 10 µM unless noted
SW-620 colon = details: 10 µM unless noted
MCF7 breast = details: 10 µM unless noted
HCT-116 colon = details: 10 µM unless noted
HCC-2998 colon = details: 10 µM unless noted
KM12 colon = details: 10 µM unless noted
NCI/ADR-RES ovarian = details: 10 µM unless noted
HS 578T breast = details: 10 µM

Measured: growth

O=c1c2sc3ncc(Cl)cc3c2nnn1-c1cccc(Cl)c1
active: OVCAR-4 ovarian -7.2%
inactive: SR leukemia 77.7% | RPMI-8226 leukemia 82.4% | OVCAR-8 ovarian 79.8% | OVCAR-5 ovarian 86.2% | SK-OV-3 ovarian 40.7% | IGROV1 ovarian 63% | OVCAR-3 ovarian 24.7% | T-47D breast 74.7% | BT-549 breast 85.4% | MDA-MB-435 melanoma 66.9% | SW-620 colon 80.5% | MCF7 breast 82.5% | HCT-116 colon 31.3% | HCC-2998 colon 125% | KM12 colon 87.4%

Cc1nc2c(-c3cnc(N)nc3)nc(N3CCOCC3)nc2n1C(C)C
inactive: RPMI-8226 leukemia 12.8% | OVCAR-3 ovarian 10% | SW-620 colon 11.3% | HCT-116 colon 17.2%
active: SR leukemia 7% | OVCAR-8 ovarian -8.95% | OVCAR-5 ovarian 7.67% | OVCAR-4 ovarian -3.01% | SK-OV-3 ovarian -39.7% | IGROV1 ovarian -24.7% | NCI/ADR-RES ovarian -5.49% | T-47D breast -18% | BT-549 breast -3.32% | MDA-MB-435 melanoma 4.17% | MCF7 breast 9.9% | KM12 colon 5.78%

CCOP(=O)(O)OP(=O)(O)OCC
inactive: SR leukemia 91.2% | RPMI-8226 leukemia 95.8% | OVCAR-8 ovarian 119% | OVCAR-5 ovarian 96.9% | OVCAR-4 ovarian 105% | SK-OV-3 ovarian 97.3% | IGROV1 ovarian 97.3% | OVCAR-3 ovarian 105% | NCI/ADR-RES ovarian 105% | T-47D breast 92.5% | BT-549 breast 102% | SW-620 colon 103% | MCF7 breast 94.1% | HCT-116 colon 106% | HCC-2998 colon 104% | KM12 colon 103%

CC(=O)c1cccc(Nc2ncnc3ccc(NC(=O)c4ccco4)cc23)c1
inactive: SR leukemia 90.2% | RPMI-8226 leukemia 75% | OVCAR-8 ovarian 92.1% | OVCAR-5 ovarian 90.4% | OVCAR-4 ovarian 89% | SK-OV-3 ovarian 104% | IGROV1 ovarian 86.1% | HS 578T breast 102% | NCI/ADR-RES ovarian 92.7% | T-47D breast 77.1% | BT-549 breast 96.5% | MDA-MB-435 melanoma 83% | SW-620 colon 115% | MCF7 breast 80.9% | HCT-116 colon 91% | HCC-2998 colon 111%

C=C1NC(=O)C(C(C)CC)NC(=O)C2CSCC(NC(=O)CCC(=O)O)C(=O)NC(Cc3ccccc3)C(=O)NC(C)C(=O)NC(CC(C)CC)C(=O)NC(C(=O)NC(Cc3ccccc3)C(=O)N3CCCC3C(=O)N2)C(C)OC(=O)C(CO)NC(=O)C(C(O)COC)N(C)C(=O)C(C(C)C)NC(=O)C(CC(C)CC)NC1=O (stereo not drawn)
inactive: SR leukemia 12.5% [6 µM] | RPMI-8226 leukemia 25.3% [6 µM] | OVCAR-8 ovarian 12.9% [6 µM] | OVCAR-5 ovarian 44.9% [6 µM] | OVCAR-4 ovarian 55.6% [6 µM] | SK-OV-3 ovarian 39% [6 µM] | IGROV1 ovarian 30.9% [6 µM] | OVCAR-3 ovarian 12.4% [6 µM] | T-47D breast 60.2% [6 µM] | SW-620 colon 21.2% [6 µM] | MCF7 breast 16.9% [6 µM] | HCC-2998 colon 12.3% [6 µM]
active: NCI/ADR-RES ovarian 9.55% [6 µM] | BT-549 breast 7.87% [6 µM] | MDA-MB-435 melanoma -34.8% [6 µM] | HCT-116 colon 6.69% [6 µM] | KM12 colon 2.09% [6 µM]

COc1cc(Nc2ccnc3ccc(Br)cc23)cc(OC)c1OC
inactive: SR leukemia 15.7% | RPMI-8226 leukemia 30.4% | OVCAR-8 ovarian 36.6% | OVCAR-5 ovarian 51.6% | OVCAR-4 ovarian 62.5% | SK-OV-3 ovarian 36.6% | IGROV1 ovarian 38.2% | OVCAR-3 ovarian 29.8% | NCI/ADR-RES ovarian 12.8% | T-47D breast 40.9% | BT-549 breast 53.7% | SW-620 colon 19.4% | MCF7 breast 15.5% | HCT-116 colon 21.7% | HCC-2998 colon 71.4% | KM12 colon 21%
active: MDA-MB-435 melanoma -41.5%

CCN(CC)CCCC(C)N/C(c1cccc(OC)c1)=c1\c(=O)[nH]n(-c2c3ccccc3nc3ccccc23)c(=O)\c1=C(/NC(C)CCCN(CC)CC)c1cccc(OC)c1 (stereo not drawn)
active: SR leukemia 0.449% | RPMI-8226 leukemia -37.3% | OVCAR-8 ovarian -7.7% | OVCAR-5 ovarian 1.41% | OVCAR-4 ovarian -48.1% | SK-OV-3 ovarian -10.1% | IGROV1 ovarian -6.96% | OVCAR-3 ovarian -36.6% | T-47D breast -26.7% | BT-549 breast -5.18% | MDA-MB-435 melanoma -91.1% | SW-620 colon -21.6% | MCF7 breast -12.7% | HCT-116 colon -9.94% | HCC-2998 colon -72.7% | KM12 colon -47.4%

CCCCCCCCCCCCCCC(C(=O)OCC)C(=O)OCC
inactive: SR leukemia 116% | RPMI-8226 leukemia 104% | OVCAR-8 ovarian 103% | OVCAR-5 ovarian 103% | OVCAR-4 ovarian 109% | SK-OV-3 ovarian 112% | IGROV1 ovarian 103% | OVCAR-3 ovarian 110% | NCI/ADR-RES ovarian 104% | T-47D breast 101% | BT-549 breast 104% | MDA-MB-435 melanoma 96.1% | SW-620 colon 107% | MCF7 breast 98.5% | HCT-116 colon 109% | HCC-2998 colon 106% | KM12 colon 108%

NC(=Nc1ccccc1)SCCCSC(N)=Nc1ccccc1
inactive: SR leukemia 94.6% | RPMI-8226 leukemia 73.4% | OVCAR-8 ovarian 86.4% | OVCAR-5 ovarian 86.4% | OVCAR-4 ovarian 76.8% | SK-OV-3 ovarian 97.3% | IGROV1 ovarian 80.1% | HS 578T breast 89% | NCI/ADR-RES ovarian 85.5% | T-47D breast 70.1% | BT-549 breast 92.9% | MDA-MB-435 melanoma 89.8% | SW-620 colon 95.4% | MCF7 breast 90.9% | HCT-116 colon 90.5% | HCC-2998 colon 99.2% | KM12 colon 94.7%
